Screening results (PubChem BioAssay)
TDP1 cell noCPT: qHTS for Inhibitors of human tyrosyl-DNA phosphodiesterase 1 (TDP1): qHTS in cells in absence of CPT; DT40 Tdp1-/- hTDP1 cells, no CPT, ATP luminescence, 48 h; Potency, µM (highest dose often 46.2 µM), usual class: inhibitors; 420,000 tested, 15% active; AID 686978, 2013; further: nearly all actives have a fitted effect of over 55% in size
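Luminescent ATP content (CellTiter-Glo) served as the growth readout. Knockout chicken DT40 cells expressing human TDP1 were exposed to compounds without camptothecin for a minimum 48 hr at 37 °C.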
TDP1 inh: inhibitors of human tyrosyl-DNA phosphodiesterase TDP1 | Q9NUW8 | recombinant TDP1, AlphaScreen DNA substrate cleavage | Potency, µM (series often up to 130 µM), usual class: inhibitors | 350,000 tested, 0.28% active | AID 485290; further: nearly all actives have a fitted effect of over 40% in size
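E. coli-derived human Tdp1, 1 nM final. Cpd preinc 15 min RT; substrate 15 nM final, 5 min RT; AS bead mix 10 ug/ml final, 10 min RT. Signal loss = tyrosine-FITC cleavage. No-enzyme wells = max signal.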
DT40 TDP1 CPT: DT40-hTDP1 cell growth loss with CPT | chicken DT40 Tdp1-/-;hTDP1 cells + 20 nM CPT, ATP luminescence, 48 h | Potency, µM (titrated, usually from 46.2 µM), actives largely listed as inhibitors | 420,000 tested, 12% active; further: nearly all actives have a fitted effect of over 55% in size
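Chicken DT40 Tdp1-/- cells complemented with human TDP1, 400 cells/well, exposed to compounds plus 20 nM camptothecin for at least 48 h at 37 C; viability read as ATP content by CellTiter-Glo luminescence.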
ClpP mod: qHTS Assay for Activators of ClpP; ATP-dependent Clp protease proteolytic subunit (Bacillus subtilis (strain 168)), P80244; purified B. subtilis ClpP, FRET peptide cleavage, 20 min; Potency, µM (series often up to 57.5 µM); 340,000 tested, 1.9% active; active means well fitted falling curve with a large enough effect; inconclusive means small, poorly fitted or top-dose-only effect; inactive means no such curve, though single readings can be large or run the other way; further: the source files actives as falling curves though it sought activators and does not explain the sign; nearly all actives have a fitted effect of over 65% in size
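Purified B. subtilis ClpP, 10 microg/mL final in Tris/HCl pH8 with KCl, BSA, glycerol and Tween-20, cleaved an Abz/nitrotyrosine-quenched decapeptide. Fluorescence (ex 320, em 430) was read at 0 and 20 min at room temperature. Delta was normalized to 5.8 microM ADEP and DMSO/no-enzyme controls.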
Of the large screens only hits and unclear results are named; the others gave an inactive call. This is a sample that favours compounds with a hit; in the whole collection about 17% have one here. Unless noted, the call rests on the fitted dose curve; in most records, active means well fitted curve in the direction sought with a large enough effect; inconclusive means small, poorly fitted or top-dose-only effect, or another doubt; inactive means no such curve, though single readings can be large; an effect the other way counts as inactive or inconclusive.

CCN(CC)c1ccc2cc(-c3nc(-c4ccc(OC)cc4)cs3)c(=O)oc2c1	TDP1 cell noCPT 14.6µM, DT40 TDP1 CPT inconclusive (no result: TDP1 inh)
CCC(C)C(=O)Nc1nc(-c2ccc3c(c2)NC(=O)CO3)cs1 (centres undefined)	TDP1 cell noCPT 18µM, DT40 TDP1 CPT inconclusive
COc1cc(C)ccc1S(=O)(=O)NC(=O)C1(C)CCN1C(=O)C1(c2ccc(Cl)cc2)CCC1 (centres undefined)	none (no result: TDP1 inh)
Cc1ncc(CO)c2c1Oc1nc(-c3ccc(F)cc3)nc(SCC(=O)N3CCCCC3)c1C2	TDP1 cell noCPT 9.2µM, DT40 TDP1 CPT 16µM
COc1cccc(NC(=S)N2CCCN(Cc3ccc(F)cc3)C2)c1	TDP1 cell noCPT 23µM (no result: ClpP mod)
Cc1ncc(CO)c2c1Oc1nc(-c3ccccc3)nc(SCC(=O)Nc3cccc(O)c3)c1C2	TDP1 cell noCPT 26µM, DT40 TDP1 CPT inconclusive
COc1ccc(C(=O)Oc2c(Sc3ccc(C)cc3)c(C)nn2C(C)(C)C)cc1OC	TDP1 cell noCPT 21µM, DT40 TDP1 CPT inconclusive
CC1(C)C(=O)Nc2ccccc2N1C(=O)COC(=O)c1cccnc1Cl	none
C[C@@H](NC(=O)c1cc2c([nH]c3ccccc32)c(-c2ccccc2)n1)C(=O)O	none (no result: TDP1 inh)
COCCN(C(=O)COC(=O)CCS(=O)(=O)c1ccccc1)c1c(N)n(Cc2ccccc2)c(=O)[nH]c1=O	none (no result: ClpP mod)
CC(=O)NC1CC2CCCC(C1)N2C(=O)Nc1c(C)cccc1C (centres undefined)	none (no result: TDP1 inh)
Cc1ccc(C(=O)N(CC(=O)Nc2sc(C)c(C)c2C(N)=O)C2CCCC2)cc1	TDP1 cell noCPT 18.4µM, DT40 TDP1 CPT 20.6µM (no result: ClpP mod)
CCCCCOc1ccc(NC(=O)C(=O)NCCCn2ccnc2)cc1	TDP1 cell noCPT 18µM, DT40 TDP1 CPT inconclusive
CCN(CC(=O)Nc1c(C(=O)OC)[nH]c2ccc(Cl)cc12)c1ccc2c(c1)OCO2	TDP1 cell noCPT 25.9µM, DT40 TDP1 CPT inconclusive
COc1ccc(CC(=O)N/N=C(\C)c2cccc(NC(=O)C3CC3)c2)cc1	none
CCc1ccc(/C=C2/Sc3ccccc3N(CC(=O)NCCCN3CCOCC3)C2=O)cc1	TDP1 cell noCPT 20.6µM, DT40 TDP1 CPT inconclusive
Cc1ccccc1N1CCN(C2CCCN(C(=O)CCN3CCCCO3)C2)CC1 (centres undefined)	none
CCCC1=C/C(=C/c2ccc(-c3ccccc3OC)o2)C(=O)O1	TDP1 cell noCPT inconclusive, ClpP mod inconclusive
CCCCCCCCCCCCCCCCCCNc1ccn(C2OC(COP(=O)(O)OCC3OC(n4cc(F)c(=O)[nH]c4=O)CC3O)C(O)C2O)c(=O)n1 (centres undefined)	TDP1 cell noCPT 0.0411µM, DT40 TDP1 CPT 0.13µM (no result: TDP1 inh)
Cc1ccccc1NC(=O)c1cccc2c(=O)c3c([nH]c12)CCCC3	TDP1 cell noCPT inconclusive, DT40 TDP1 CPT inconclusive
Cc1ccc(N2C(=O)c3ccccc3C2=O)c(C)c1	none (no result: TDP1 cell noCPT, DT40 TDP1 CPT, ClpP mod)
COc1c2c(c(C)c3c1C(=O)OC3)O[C@@]1(C)CC[C@@]3(O)C(C)(C)OC(=O)CC[C@]3(C)[C@H]1C2	TDP1 cell noCPT inconclusive, DT40 TDP1 CPT inconclusive (no result: TDP1 inh)
COC(=O)c1ccc(/C=N/NC(=S)NC(C)C)cc1	TDP1 cell noCPT inconclusive, DT40 TDP1 CPT inconclusive (no result: TDP1 inh)
O=C(Cc1ccccc1)N/N=C/c1ccc([N+](=O)[O-])s1	TDP1 cell noCPT 23µM, DT40 TDP1 CPT 21µM
O=c1[nH]c(SCCOc2ccccc2F)nc2ccccc12	TDP1 cell noCPT 6.5µM
CCOC(=O)N1CCN(C(=O)CSc2ccc(-c3ccccc3OC)nn2)CC1	TDP1 cell noCPT inconclusive
N#Cc1ccsc1NC(=O)CN1CCN(c2ccc(O)cc2)CC1	TDP1 cell noCPT 10µM, DT40 TDP1 CPT inconclusive
COc1ccccc1C(O)(c1ccccc1)C(CN1CCOCC1)c1ccccc1 (centres undefined)	TDP1 cell noCPT inconclusive, DT40 TDP1 CPT inconclusive
O=C(Nc1ccc(Cl)cc1Cl)c1cc(S(=O)(=O)N2CCCCCC2)ccc1F	TDP1 cell noCPT inconclusive, DT40 TDP1 CPT inconclusive
Cc1noc(C)c1COc1ccccc1C(=O)N1CCN(S(=O)(=O)c2ccccc2Br)CC1	TDP1 cell noCPT 20.6µM, DT40 TDP1 CPT 16.4µM (no result: TDP1 inh)
COCCCNC(=O)Cn1c(=O)n(-c2ccc(C)cc2)c(=O)c2c1c1cc(C)ccc1n2C	TDP1 cell noCPT inconclusive
CC(C)C(=O)Nc1nc2c(ncn2[C@H]2CC(O)[C@@H](CO)O2)c(=O)[nH]1 (some centres undefined)	TDP1 cell noCPT 13µM, DT40 TDP1 CPT 11µM
Cc1[nH]n(-c2ccc([N+](=O)[O-])cc2)c(=O)c1C=NCCN1CCN(C(=O)c2ccc(F)cc2)CC1	none
Cn1c(SCC(=O)Nc2cccc(S(=O)(=O)NC3=NCCCCC3)c2)nnc1-c1ccncc1	none
COc1cccc(Cn2cccc(NC(=O)NC3CCCCC3)c2=O)c1	ClpP mod 28µM
COc1ccc2nc(NC(=O)c3nc(S(=O)(=O)Cc4ccccc4)ncc3Cl)sc2c1	TDP1 cell noCPT 1.3µM, DT40 TDP1 CPT 1µM
O=C(NC(=S)Nc1ccc(-c2ccccc2)cc1)c1ccccc1	TDP1 cell noCPT inconclusive (no result: TDP1 inh, ClpP mod)
CCCCCOC(=O)NC1CCS(=O)(=O)C1 (centres undefined)	none
Cc1ccc(S(=O)(=O)c2nnn3c2nc(NCCCN2CCCC2=O)c2ccccc23)cc1C	DT40 TDP1 CPT inconclusive
CC1Cc2ccccc2N1C(=O)C1CCCN(S(=O)(=O)c2cccc3cccnc23)C1 (centres undefined)	TDP1 cell noCPT 13µM, DT40 TDP1 CPT 13µM
N/C(=N\O)c1ccc(Cl)cc1Cl	none
COc1ccccc1Oc1ccc(NC(=O)c2ccccc2C)cc1	TDP1 cell noCPT 23µM, DT40 TDP1 CPT inconclusive
COc1ccc(NC(=O)C2CCN(c3nc(-c4ccc(OC)c(OC)c4)no3)CC2)cc1Cl	TDP1 cell noCPT inconclusive, DT40 TDP1 CPT 4.1µM
COc1ccccc1Oc1nc(C)c(C(C)=O)cc1C#N	none (no result: ClpP mod)
CCSc1nc(C)cc(C)c1S(=O)(=O)c1ccccc1C	TDP1 cell noCPT 21µM, DT40 TDP1 CPT inconclusive
CC(Oc1ccc(Cl)cc1Cl)C(=O)Nc1ccncc1 (centres undefined)	TDP1 cell noCPT 9.2µM, DT40 TDP1 CPT 21µM
CCc1cc(=O)oc2c(C)c3c(cc12)CN(CCc1ccccc1OC)CO3	TDP1 cell noCPT 21µM
COc1ccc(C(=O)NCc2nnc(SCC(=O)Nc3nc4ccccc4s3)o2)cc1	TDP1 cell noCPT inconclusive, DT40 TDP1 CPT 29µM
COc1cc(CN(C)C(C)C(=O)Nc2ccc([N+](=O)[O-])cc2Cl)ccc1OC(F)F (centres undefined)	TDP1 cell noCPT inconclusive, DT40 TDP1 CPT inconclusive
